The campaign covered roughly 340,000 compounds. About 420 (0.12%) were called active. About 10% were inconclusive and are not listed. Many of the other results were omitted from the sample, so actives are more common in it than they were. A number with no mark means an inactive call. Calls follow the shape of the dose curve; as a rule, active = well fitted activation curve with a large enough effect; inconclusive = small, poorly fitted or top-dose-only effect, or another doubt; inactive = no such curve, though single readings can be large or run the other way; cell line not stated here.
Assay: qHTS for Agonist of gsp, the Etiologic Mutation Responsible for Fibrous Dysplasia/McCune-Albright Syndrome: qHTS; also: nearly all actives have a fitted effect of over 60% in size;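 as to activation (cAMP increase): phosphodiesterase inhibitor Ro 20-1724 added with compounds to block cAMP breakdown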
Conditions: gsp mutant cells, cAMP HTRF, 30 min; series mostly up to 76.9 µM; activation (cAMP increase): at the top concentration
Text: McCune-Albright syndrome (MAS) is a rare disease caused by somatic mutations in Gsgsp), a widely expressed protein central in signal transduction from G-coupled protein receptors (GPCRs). The disease symptoms are diverse, owing to the fact that the patients are mosaics with varying degrees of tissue involvement. Greater than 90% of the mutations in Gs in MAS occur at the R201 position and are equally divided between R201H and R201C. The R201 residue is central in the intrinsic GTPase activity of Gs and the H and C mutations lead to loss of, or impairment of, the GTPase activity. The intrinsic GTPase activity is necessary to terminate the interaction between Gs and adenylate cyclase, and to terminate the cAMP-mediated signaling of the given GPCR pathway. Thus, these activating mutations lead to ligand-independent activation of GPCR pathways. The tissue phenotype is determined by the role of Gs in the function of a given cell, and excess Gs/cAMP signaling in that cell. For example, pituitary somatotrophs overproduce growth hormone in a growth hormone releasing hormone-independent fashion, and gigantism/acromegaly ensues. Skeletal stem cells in the bone marrow behave as if they are under constant parathyroid hormone stimulation and fail to differentiate into osteoblasts and osteocytes, and proliferate as immature osteogenic cells and lead to the marrow fibrosis of fibrous dysplasia of bone. The goal of this project is to identify molecules with stimulatory activity at gsp mutations that will not only allow for in-depth study of the underlying molecular and cellular pathophysiology, but also serve as compounds from which drugs to treat FD/MAS can be developed NIH Chemical Genomics Center [NCGC] NIH Molecular Libraries Probe Centers Network [MLPCN] MLPCN Grant: IRP-FT-DE-2011-01 Assay Submitter (PI): Michael Collins, NIDCR
1.#Seed 2000 cells/well in 6 ul DMEM 10% FBS, 1% Pen/Strep, 0.5 mg/ml G418 2.#Incubate 16-24 hr at 37C, 5% CO2, 95% humidity 3.#Aspirate leaving 1 ul residual volume 4.#Dispense 5 ul/well DPBS + 1 mM CaCl2, 0.5 mM MgCl2, 0.05% BSA, 0.005% Tween 20 5.#Aspirate leaving 2 ul residual volume 6.#Dispense 23 nl/well compounds in DMSO 7.#Dispense 1 ul/well 300 uM Ro-20174 in DMEM 10% FBS 8.#Incubate 30 min at 37C, 5% CO2, 95% humidity 9.#Dispense 1.5 ul/well HTRF reagent: cAMP-d2 in lysis buffer 10.#Dispense 1.5 ul/well HTRF reagent: anti-cAMP antibody-K in lysis buffer 11.#Incubate 30 min at room temperature 12.#Detect HTRF signal using EnVision plate reader
Potency is read from the fitted curve at half-maximal effect.

Compound	activation (cAMP increase)	Potency
COCCn1c(SCC(=O)Nc2ccc(F)cc2F)nc2c(c1=O)SCC2	-23.6%	–
O=C1CC[C@@H](C(=O)N2CSC[C@@H]2C(=O)Nc2ccc(C(F)(F)F)cc2)N1	-72.2%	–
CC(Sc1ccccc1F)C(=O)Nc1cccc(S(=O)(=O)N2CCOCC2)c1 (configuration not stated)	14.1%	–
Cc1ccc(CCNC(=O)CN2C(=O)CSc3ccc(S(=O)(=O)N4CCOCC4)cc32)cc1	-42.1%	–
O=C1CCC(C(=O)OCC(=O)Nc2ccc(OC(F)F)cc2)=NN1	-74.6%	–
CCOc1ncccc1C(=O)Nc1ccc(S(=O)(=O)Nc2nc(C)cc(C)n2)cc1	–	10 µM (active)
CCOC(=O)c1c(C)[nH]c(C)c1C(=O)COC(=O)/C=C/c1cccc([N+](=O)[O-])c1	-66.3%	–
Cc1ccc(NC(=O)COC(=O)CN2CCSC2=O)cc1F	-20.3%	–
COc1cccc(-n2cc(C(=O)O)c3ccccc3c2=O)c1	0.885%	–
O=C1OCCC1=COCCCCOC=C1CCOC1=O	-17.1%	–
O=C(COC(=O)Cc1ccc(Cl)cc1Cl)NCc1ccco1	-9.6%	–
COc1ccc(C2/C(=C(/O)c3ccc(OC(C)C)cc3)C(=O)C(=O)N2CCCN2CCOCC2)cc1 (configuration not stated)	-42.6%	–
COc1cc(C)c(CN2CCN(C(=O)CCC(=O)c3ccc(C)s3)CC2)cc1OC	-203%	–
CCOc1cc(/C=N/NC(=O)c2ccncc2)cc(Br)c1O	-82.6%	–
O=C(COC(=O)c1cncc(Br)c1)Nc1ccc(S(=O)(=O)N2CCOCC2)cc1	-52.8%	–
CCc1ccccc1NC(=O)CN1CCN(C(=O)c2cc(C3CC3)nn2-c2ccccc2)CC1	-23.3%	–
CC1C(C)N(C(=O)CCl)c2ccccc2N1C(=O)CCl (configuration not stated)	-0.561% [at 15.4 µM]	–
COc1ccc(CN2C(=O)C(CC(=O)NCCCCc3ccccc3)CC(C(=O)N3CCOCC3)=C2C)cc1 (configuration not stated)	-2.99%	–
O=C(NCCN1CCOCC1)C1CCN(S(=O)(=O)c2ccccc2)CC1	10.7%	–
Cc1cccn2c(=O)c3cc(C#N)c(=O)n(CCCN4CCOCC4)c3nc12	–	20 µM (active)
C[C@@H]1CN([C@@H](C)CO)C(=O)c2cc(Br)cnc2O[C@H]1CN(C)Cc1ccc(-c2ccccc2)cc1	-22.2%	–
COc1cccc(N2C(=O)CN(Cc3ccccc3)C2=S)c1	-35.3%	–
CCOC(=O)C=Cc1ccc(C(=O)OCC)[nH]1	-46.9%	–
Cc1ccc([C@H]2N[C@]3(CCCN(Cc4ccccc4)C3=O)[C@H]3C(=O)N(Cc4ccccc4)C(=O)[C@@H]23)cc1	-54.9%	–

Compound	activation (cAMP increase)	Potency
CSc1ncnc2c1ncn2CCCNCC1CCCCC1	-41.1%	–
NC(CSC(c1ccccc1)(c1ccccc1)c1ccc(-c2ccccc2)cc1)C(=O)O (configuration not stated)	-9.82%	–
Cc1onc(-c2ccccc2)c1-c1nnc(COC(=O)c2ccc(N(C)C)cc2)o1	-1.6%	–
O=C(NCCS(=O)(=O)N1CCN(c2ccccc2)CC1)c1cc(=O)c2ccccc2o1	-23.3%	–
Cc1cc(C)c2c(=O)n3c(nc2c1)C(CC(C)C)NC(=O)c1cc2ccccc2cc1-3 (configuration not stated)	4.39%	–
O=C1C(=O)N(CCN2CCOCC2)C(c2cccc(Cl)c2)/C1=C(/O)c1ccc2c(c1)OCO2 (configuration not stated)	–	12.6 µM (active)
COc1ccc(C(=O)NC(C)CCc2ccccc2)c(OC)c1 (configuration not stated)	17.8%	–
C[C@H]1Cn2cnc(C(=O)N[C@@H](Cc3c[nH]c4ccccc34)C(=O)OC(C)(C)C)c2C(=O)N1	-4.83%	–
Cc1ccc(C(=O)OCC(=O)NC2CCCCCCC2)cc1C	-30.5%	–
CC1(C)OC(=O)C2=C(CC(c3ccccc3)OC2CCc2ccccc2)O1 (configuration not stated)	-70.3%	–
COC(=O)c1ccccc1N=NNc1ccc([N+](=O)[O-])cc1	-6.79%	–
O=C(NCc1ccccc1)C1CNCC(C(=O)NCc2ccccc2)C1 (configuration not stated)	4.24%	–
CCCCCCN1C[C@H](O)[C@@H](n2cc(C3CC3)nn2)C[C@@H]1c1ccc(Cl)cc1	-33.6%	–
COc1cccc(NC(=O)CN(C)C(=O)c2cc(Cl)nc3ccccc23)c1	-159%	–
COc1ccc(CN2C[C@H]3CON(C)[C@H]3C[C@H]2c2ccc(-c3cccc(F)c3)cc2)cc1	-69.9%	–
OCCC1CN(Cc2ccc3nsnc3c2)CCN1C1CCCCC1 (configuration not stated)	19.4%	–
Cc1ccc(C(=O)N2CCCc3ccccc32)c(Cl)c1	5.11%	–
COc1ccc(S(=O)(=O)N(C)C)cc1NC(=O)COC(=O)c1n[nH]c2ccccc12	-50%	–
CC1=C(C(=O)Nc2cccc(C(=O)NCC(C)c3ccccc3)c2)SCCO1 (configuration not stated)	10.4%	–
CCn1c(SCC(=O)NCC2CCCO2)nc2ccccc21 (configuration not stated)	11%	–
CCN(CC)C(=O)C1=C(C)N(Cc2ccc(OC)cc2)C(=O)C(CC(=O)NCc2ccco2)C1 (configuration not stated)	-33.1%	–
CN(C(=O)COC(=O)Cn1cnc2c1c(=O)n(C)c(=O)n2C)C1(C#N)CCCCC1	–	28.2 µM (active)
CC(OC(=O)c1ccc(NC(=O)CC#N)cc1)C(=O)Nc1ccc(S(=O)(=O)N2CCCC2)cc1 (configuration not stated)	-14.8%	–

— PubChem BioAssay AID624287 (National Center for Advancing Translational Sciences (NCATS), 2012)
